Glyco luc inh = blocks N-linked glycosylation in D54 reporter cells. reporter increase, % at 12.5 µM. D54 ERlucT glycosylation luciferase reporter, 24 h; percent of 100 nM tunicamycin response. AID 588692. actives 0.23% (n = 360,000);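 active = mean luciferase reporter signal, scaled so untreated is 0 and the glycosylation-blocking control 100, at or above a set limit in every replicate; inconclusive = mean reaches the limit but not every replicate does; inactive = mean below the limit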;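 note: luciferase carries N-glycosylation sites so blocking glycosylation raises the light; 0% = median of neutral control wells and 100% = median of 100 nM tunicamycin wells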
Vif imaging = blocks HIV Vif function. HEK293T cells, Vif self-association by quenched fluorescence, imaging, 24 h. actives 0.35% (n = 340,000). inhibition, % at 7.49 µM. AID 602346; in the data active = inhibition above about 50%, passing the limit was not always enough; inconclusive = no clear call, values can overlap the other calls; inactive = below about 31%
PfHsp90 set2 = growth inhibition of yeast expressing Plasmodium Hsp90; AID 504621; S. cerevisiae expressing PfHsp90, BacTiter-Glo ATP, 48 h; yeast lacking PDR1 and PDR3 efflux regulators; inhibition, % at 9.4 µM; actives 0.32% (n = 310,000);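 active = every replicate shows inhibition above about 80%, whatever the replicate mean, limit read from the data; inconclusive = mean inhibition reaches the set limit but some replicate falls short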;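 note: 0% = DMSO neutral controls and 100% = 20 µM radicicol positive controls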
MITF TRPM1 HTS = increases MITF-driven TRPM1 promoter luciferase signal | SK-MEL-5 TRPM1-promoter luciferase, 24 h; % of positive control, neutral wells = 0 | actives 0.75% (n = 300,000) | activation, % at 12.5 µM;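 active = mean activation of at least 80% with every replicate also reaching 80%; inconclusive = mean reaches 80% but some replicate falls short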;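 note: 0% = neutral control wells and 100% = parthenolide positive control wells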
Wnt bcat act = activates Wnt/beta-catenin signaling in a reporter cell assay. activator, plate reader. activation, % at 9.35 µM. actives 1.2% (n = 300,000); in the data active = activation above about 30%, passing the limit was not always enough; inconclusive = no clear call, values can overlap the other calls;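 note: 0% = neutral control wells and 100% = positive control wells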
esBAF inh = blocks esBAF chromatin remodeling in mouse ES cells | Bmi1-luciferase knock-in reporter, 24 h; 100% = twice the neutral-well signal | reporter increase, % at 12.5 µM | actives 2% (n = 350,000); in the data active = activation above about 40%; inconclusive = no clear call, values can overlap the other calls;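 note: 0% = median of the plate's neutral control wells and 100% = double that signal; a rise in the Bmi1 reporter signal indicates esBAF inhibition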
Active calls of the source: *; ? = inconclusive; · = no result given. Sampled rows, rich in hits. Any-hit rate of the full collection: about 3%.

SMILES	Glyco luc inh	Vif imaging	PfHsp90 set2	MITF TRPM1 HTS	Wnt bcat act	esBAF inh
CC(C)(C)c1ccc(C(=O)Nc2cccnc2)cc1	-9.6	-1.9	-1.8	·	-0.1	27.4
Fc1cc(F)c2nc(N3CCCCC3)sc2c1	-0.6	1.0	-17.0	45.8	20.6	66.2*
CCn1c(=O)c(C(=O)NCc2ccc(Cl)cc2)c(O)c2ccccc21	-0.3	1.1	-2.2	·	43.1*	11.8
O=C(/C=C/Nc1ccc(F)cc1)c1ccco1	-8.6	5.8	11.1	23.1	·	25.1
CN1CCN(CCCNC(=O)CCCOc2cc(=O)n(C)c3ccccc23)CC1	9.8	-13.1	·	·	0.8	-2.3
CNc1ncc(C(=O)c2ccc(-c3ccccc3)cc2)s1	-11.0	-0.4	-5.4	77.3	41.4*	·
O=C(OCc1cnc(Cl)s1)c1ccccc1Cl	0.2	7.7	16.4	·	-0.2	36.7
Cn1c(=O)c2c(ncn2CC(=O)OCC(=O)c2ccc(F)c(F)c2)n(C)c1=O	·	·	-4.0	1.7	1.0	·
O=C(c1cc(-c2cccc(Cl)c2)on1)N1CCCCCC1	2.8	-10.1	14.6	113.0*	21.2	62.6*
Clc1ccc(Cn2cc(/C=N/n3cnnc3)c3ccccc32)cc1	-5.3	-10.0	-20.4	-15.5	-1.1	-1.2
COc1ccc(CNC(=O)CN(C)Cc2ccccc2F)cc1OC	-0.6	-2.5	28.9	·	0.8	-5.6
COc1ccc2nc(SCC(=O)c3ccco3)[nH]c2c1	-1.5	10.3	20.5	95.1*	33.1*	36.3
O=C(NCCc1ccccc1)C1CCCN1C(=O)Nc1ccccc1 (stereo unspecified)	0.3	-6.9	-10.0	6.6	1.2	-1.3
N/C(Cc1cccs1)=N\OC(=O)COc1ccc(Cl)cc1Cl	-2.6	·	8.5	?	·	71.4*
O=c1oc2ccccc2cc1-c1nc2ccccc2o1	-4.7	-6.2	0.5	45.8	35.2*	-2.4
Cc1ccc(C2C(C(=O)c3cccs3)=C(O)C(=O)N2c2cccc(C)n2)cc1 (stereo unspecified)	-1.0	-8.2	-5.3	·	33.5*	·
CC(=O)N1CCc2cc(S(=O)(=O)C(C)CC(=O)Nc3ccc(OC(F)(F)F)cc3)ccc21 (stereo unspecified)	-1.7	-8.2	11.3	28.9	5.8	45.5*
COc1cc(C)ccc1OCc1cc(C(=O)N(Cc2c(C)nn(C)c2C)C2CC2)no1	-1.9	1.7	9.8	45.8	26.2	60.7*
COc1cc(/C=C(\C#N)C(=O)NCC2CCCO2)ccc1O (stereo unspecified)	1.3	16.7	-10.5	36.5	-0.8	·
CCOc1ccc(NC(=O)CN2C(=O)NC3(CCCC3)C2=O)cc1S(=O)(=O)N1CCCCC1	0.5	22.8	18.0	-4.2	0.0	5.2
O=C(CCCc1ccccc1)c1ccccc1	-10.0	-11.6	0.4	91.8*	31.4*	23.1
O=C(Nc1ccc(Cl)cc1)c1cc(-c2cccs2)on1	2.3	0.8	-14.6	72.8	-0.5	4.5
CCN1C(=O)Nc2cccc3cccc1c23	30.3*	8.2	-32.8	·	-14.1	·
O=C(COC(=O)c1ccc(O)cc1O)Nc1ccc2ccccc2c1	-6.9	0.4	·	14.2	3.5	25.2
Cc1ccc(-n2c(C)cc(C(=O)COC(=O)C3=NNC(=O)CC3)c2C)cc1	-3.3	-8.8	7.6	-3.9	·	-57.0
SMILES	Glyco luc inh	Vif imaging	PfHsp90 set2	MITF TRPM1 HTS	Wnt bcat act	esBAF inh
Clc1ccc(-c2nc(C3CCCCC3)no2)cc1	-3.3	14.9	5.0	90.6*	70.7*	75.6*
Cc1oncc1C(=O)Nc1ccc2ccccc2c1	0.9	7.2	-16.0	22.3	10.0	9.8
CCn1cc(Br)c(-c2nc3ccccc3c(=O)n2N)n1	0.4	-3.4	9.0	20.6	·	20.5
CC(C)(O)[C@H]1Cc2cc3ccc(=O)oc3cc2O1	-0.9	7.5	-8.2	97.7*	11.0	-0.2
NC(=O)c1ccsc1NC(=O)COC(=O)c1ccccc1F	1.2	0.9	·	16.7	-0.3	0.8
Cc1ccc(NC(=O)N2C(=O)C3(OCCO3)c3ccccc32)cc1	-0.4	·	24.0	71.5	·	57.9*
Cc1ccc(OCC(=O)NCC(=O)Nc2ccc(F)cc2)c([N+](=O)[O-])n1	0.8	-11.2	15.6	6.7	-1.5	-3.0
Cc1ccc(C(=O)CSc2ccccn2)cc1	-3.8	-5.5	-6.6	64.6	·	49.1*
COc1ccc(NC(=S)NCCC2=CCCCC2)cc1OC	-0.3	-0.1	15.4	-6.0	-0.9	·
N#Cc1nc(-c2ccccc2)oc1NCc1ccco1	2.0	·	-48.9	45.4	1.5	-30.3
N#C/C(=C/c1ccco1)c1nc2ccccc2s1	-3.8	-8.3	18.3	5.3	51.5*	·
Cc1ccccc1Nc1nc(N)nc(CSc2nnnn2C)n1	-1.4	3.6	7.8	45.7	0.3	55.9*
COc1ccc(OCCOC(=O)c2cccs2)cc1	0.5	-3.9	·	·	1.1	49.6*
C#CCNC(=O)/C=C/c1ccc(C)cc1	-3.2	2.7	-1.5	91.4*	27.5	32.3
CCC(=O)Nc1ccc2c(c1)C(=O)N(C)C[C@@H](OC)[C@@H](C)CN(CCC(F)(F)F)[C@H](C)CO2	·	·	·	·	·	0.3
CC(=O)Nc1ccc(NC(=O)COC(=O)c2c(C)nn(-c3ccccc3)c2C)cc1	0.0	-1.3	-17.0	-0.5	-1.4	·
Cc1ccccc1OCc1nc(-c2ccc(NC(=O)c3ccco3)cc2)no1	-1.1	-15.8	-17.4	103.0*	-0.6	27.1
O=C(Nc1cc(F)c(Br)cc1F)c1ccc(Cl)cc1	-2.1	9.3	-10.3	75.1	49.0*	·
COc1ccc2c(=O)c(-c3nc(C)cs3)coc2c1	-15.4	-6.4	25.8	-8.1	·	·
CC(=Nc1cccc(C)c1)c1sc2ccccc2c1O	-6.4	·	-33.8	45.8	·	52.3*
c1ccc2nc(-c3nccs3)ccc2c1	1.0	0.6	-25.3	90.8*	7.8	·
Cc1ccccc1-c1nc2cc(NC(=O)C3CC3)ccc2o1	-9.5	-4.2	12.2	66.3	18.3	63.2*
O=C(Nc1ccc(-c2noc(CCc3ccccc3)n2)cc1)c1cccnc1	-3.7	23.1	21.8	2.8	·	49.4*
Cc1ccc(-c2nn(-c3ccccc3)cc2/C=N/NS(=O)(=O)c2ccccc2)cc1	-2.2	1.6	23.9	62.6	·	·
COc1cccc(-c2ncc3ccccc3c2COC(=O)N2CCOCC2)c1	1.7	·	9.7	41.1	2.9	53.2*
O=C(c1ccc(Cl)cc1)N1CCN(c2ccc(F)cc2)CC1	-0.5	1.9	102.2*	-1.2	4.4	5.2
COc1ccc(NC(=O)CCCc2ccccc2)cc1OC	0.5	-0.1	-6.4	·	11.2	64.7*
